Assay outcomes (PubChem BioAssay)
Pf growth 96h: P. falciparum growth inhibition at 96 hour, primary screen for plastid delayed-death inhibitors. P. falciparum luciferase reporter growth, 96 h. Potency, µM (titrated, usually from 28.7 µM), inactives show at the highest dose activity change, negative = inhibition, hits mostly inhibitors. 6.9% of 320,000 active; note: potency is the fitted concentration of half-maximal effect; % is set by controls: 0 for no effect and ±100 for the full control effect
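Two-generation exposure (96 h) targets delayed-death phenotype. Reporter parasites carrying integrated firefly luciferase, in red cells at 2% hematocrit and 0.05% parasitemia final, kept at 37 C, 5% CO2; luminescence loss indicates inhibition.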
CHX counter: affects cycloheximide protein synthesis inhibition readout, counter-screen; max response, %; cell reporter, cycloheximide protein synthesis inhibition counterscreen; AID 2314; 12% of 300,000 active; in the data active = max response mostly above about 13%, no sharp cut-off; inactive = mostly below about 14%; note: read at 38.3 µM for the half of the compounds with a filed dose; 0% is about no effect
LmPK inh: LmPK (Leishmania mexicana) enzyme inhibition; Q27686; purified LmPK, Kinase-Glo ATP luminescence, 1 h; Potency, µM (top dose mostly 57.5 µM), for inactives: top-dose activity change, negative = inhibition, usual class: inhibitors; 0.37% of 290,000 active; AID 1721; note: potency is the fitted concentration of half-maximal effect; % is set by controls: 0 for no effect and ±100 for the full control effect
Target sequence (Q27686 whole entry, looked up): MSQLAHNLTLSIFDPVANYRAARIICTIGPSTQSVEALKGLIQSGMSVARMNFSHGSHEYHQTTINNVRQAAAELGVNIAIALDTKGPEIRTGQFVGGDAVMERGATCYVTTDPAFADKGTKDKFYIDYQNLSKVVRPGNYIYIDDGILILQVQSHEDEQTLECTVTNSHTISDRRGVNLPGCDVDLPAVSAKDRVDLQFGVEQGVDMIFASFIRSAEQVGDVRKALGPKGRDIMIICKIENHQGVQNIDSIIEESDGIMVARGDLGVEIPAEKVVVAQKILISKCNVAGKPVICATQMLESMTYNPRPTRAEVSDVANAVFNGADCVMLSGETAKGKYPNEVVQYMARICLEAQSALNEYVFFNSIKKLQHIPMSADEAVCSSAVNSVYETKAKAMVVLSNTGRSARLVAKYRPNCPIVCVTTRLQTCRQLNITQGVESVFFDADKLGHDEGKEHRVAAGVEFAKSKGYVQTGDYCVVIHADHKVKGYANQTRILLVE
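Pyruvate kinase activity monitored as ATP production (luciferase luminescence). Conditions: 0.1 nM enzyme, 0.5 mM PEP, 0.1 mM ADP, 1 h, RT; normalized against uninhibited and no-enzyme wells.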
Shiga toxin inh: Shiga toxin inhibition. inhibition, % at 38.7 µM. Vero cells, Shiga toxin protein synthesis inhibition reporter. 9.2% of 290,000 active; in the data active = inhibition mostly above about 28%, no sharp cut-off; inactive = mostly below about 43%; note: 0% is about no effect
Pf growth 48h: inhibits P. falciparum growth in the first generation, 48 h. Potency, µM (titrated, usually from 28.7 µM), for inactives: top-dose activity change, negative = inhibition, most hits filed as inhibitors. 5.9% of 310,000 active. AID 504832. P. falciparum luciferase growth in erythrocytes, 48 h; note: potency is the fitted concentration of half-maximal effect; % is set by controls: 0 for no effect and ±100 for the full control effect
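Compounds are pin-transferred into medium, infected erythrocytes (2% hematocrit, 0.1% parasitemia final) are added, and plates sit one parasite generation at 37 C in 5% CO2. Detection reagent is then added and luminescence measured.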
Active calls of the source: *; ? = inconclusive; nt = no result shown; + = active, no number. Most compounds without a hit are left out; they make up all but 22% or so of the library. Unless noted, calls come from the whole dose curve; as a rule, active = well fitted inhibition curve with a large enough effect; inconclusive = small, poorly fitted or top-dose-only effect, or another doubt; inactive = no such curve, though single readings can be large or run the other way.

SMILES	Pf growth 96h	CHX counter	LmPK inh	Shiga toxin inh	Pf growth 48h
Cc1nc(NCCc2ccccc2)c2oc3ccccc3c2n1	nt	27	2%	-8	1%
CCC(C(=O)OCC(=O)N1C(C)CCCC1C)c1ccccc1 (centres undefined)	14%	17	1%	3	-11%
Cc1ccc(OCCn2c(NC(=O)c3ccco3)nc3ccccc32)cc1	?	-3	3%	-5	2.9µM*
C[C@H]1C[C@@H]2[C@H]3CCC4=CC(=O)C=C[C@@]4(C)[C@@]3(Cl)[C@@H](O)C[C@]2(C)[C@]1(OC(=O)c1ccco1)C(=O)CCl	2µM*	nt	nt	nt	4.5µM*
COc1ccc(CCNC(=O)CSc2cn(Cc3cccc(C)c3)c3ccccc23)cc1OC	9.3µM*	-4	0%	-5	?
CCN(CC)c1ccc(C(=O)O)cc1	75%	-2	-4%	-10	0%
CCC(C)Sc1ccc([C@H]2N[C@@](C)(C(=O)OC)[C@H]3C(=O)N(CC)C(=O)[C@@H]23)cc1 (some centres undefined)	37%	nt	nt	nt	?
COc1cc(CNC(C)C23CC4CC(CC(C4)C2)C3)cc(OC)c1OC (centres undefined)	?	-3	-3%	-5	12µM*
O=C(O)CCCN1C(=O)C2C3C=CC(C2C1=O)C1C(=O)N(CCCC(=O)O)C(=O)C31 (centres undefined)	20%	-4	5%	nt	7%
COc1cc(C(=O)Nc2ccc3c(c2)OCCO3)ccc1OC(C)C	?	44*	-7%	+	99%
Cc1csc(SCC(=O)Nc2cc(C(C)(C)C)nn2-c2ccccc2)n1	?	-3	4%	-6	7.4µM*
COc1cccc(/C=N/Nc2ncnc3scc(-c4ccccc4)c23)c1O	2.3µM*	0	2%	-2	2.9µM*
CCCCCC(C(=O)O)C(C)CC(=O)NC1CCCCC1 (centres undefined)	13µM*	0	1%	-10	12%
O=C(c1cccc(C(F)(F)F)c1)N1CCOc2ccccc21	1%	4	10%	25	13µM*
Cc1ccc(N2C(=O)CC(N3CCN(c4ccccn4)CC3)C2=O)cc1 (centres undefined)	44%	-4	-2%	-6	5%
COc1ccc(Br)c(C(=O)NC2CCCC2)c1	21%	5	2%	-4	20%
CCOC(=O)C1CCCN(CCC(=O)Nc2ccccc2C)C1 (centres undefined)	-1%	-1	-2%	2	0%
CCC(=NC1CCN(Cc2ccccc2)CC1)c1c(O)[nH]c(=O)[nH]c1=O	5.2µM*	6	-3%	-27	?
COc1ccc(-c2cc(C(=O)Nc3c(C)nn(Cc4ccc(Cl)cc4)c3C)no2)cc1	?	11	1%	-7	nt
CCOC(=O)CNC(=O)CSc1ncnc2c1cnn2-c1ccc(OC)cc1	nt	29*	0%	16	?
Cc1ccc(Cn2nc(C)c(NC(=O)c3noc4c3CCCCC4)c2C)cc1	?	2	1%	2	-25%
COc1ccc(/C=C2\SC(=S)N(Cc3cccnc3)C2=O)cc1C	?	-2	-3%	-10	?
CCCC(=O)NC(c1ccccc1OC)c1ccc2cccnc2c1O (centres undefined)	?	1	1%	-14	1.7µM*
Cc1ccc(-c2nnn(C(C)C(=O)N3c4ccccc4CCc4ccccc43)n2)cc1 (centres undefined)	12µM*	1	2%	-1	?
O=C(c1cc(COc2c(F)cccc2F)on1)N1CCC(c2ccncc2)CC1	?	7	4%	28	?
O=C(O)C1=C[C@@H](c2ccc3c(c2)OCO3)C[C@@H](OCCCCO)O1	55%	0	9%	2	-17%
CC(NC(=O)CSc1ncn[nH]1)c1ccc(Cl)cc1Cl (centres undefined)	-2%	-3	4%	-8	-4%
CCOc1ccc(NC(=O)CN(C)C(=O)c2ccc(C)o2)cc1OCC	34%	-1	3%	-9	22%
O=C(O)c1ccc(Nc2nc(-c3ccccc3)c3ccccc3n2)cc1	?	-1	0%	2	4%
